PubChem BioAssay AID1159580 (chemical genetic matrix, 2015)
The campaign covered roughly 5,500 compounds. About 2,000 (36%) were called active. Another 18% or so got no clear call; they are omitted. Cut-off read from the data, not from the text of the source: active = normalized growth mostly below about 0.91 (no sharp cut-off); inconclusive = no clear call, values can overlap the other calls; inactive = mostly above about 0.92. Some of the results follow.

Assay: chemical genetic growth profiling, strain panel (AID 1159580);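 note: tested at 20 µM; growth read once vehicle control cultures reached saturation at 30 °C; 1 = growth at the plate median or of vehicle wells; lower values mean less growth of the strain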
Conditions: growth OD

Measured: normalized growth

COc1ccc(C(=O)CC(=O)c2ccc(C(C)(C)C)cc2)cc1
active: S. cerevisiae deletion strains, locus YLR262C, strain YPT6 (second series), hits give low values 0.801
inactive: S. cerevisiae deletion strains, locus YJR075W, strain HOC1, hits give low values 0.936 | S. cerevisiae deletion strains, locus YKL009W, strain mrt4, hits give low values 1.02 | S. cerevisiae deletion strains, locus YKL068W, hits give low values 0.996 | S. cerevisiae deletion strains, locus YKL085W, strain MDH1 (second series), hits give low values 0.989 | S. cerevisiae deletion strains, locus YKL085W, strain MDH1, hits give low values 0.989 | S. cerevisiae deletion strains, locus YKL160W, strain elf1, hits give low values 0.982 | S. cerevisiae deletion strains, locus YKL190W, strain CNB1, hits give low values 0.986 | S. cerevisiae deletion strains, locus YKR001C, strain vps1, hits give low values 1 | S. cerevisiae deletion strains, locus YKR026C, strain gcn3, hits give low values 0.988 | S. cerevisiae deletion strains, locus YKR091W, strain srl3, hits give low values 0.99 | S. cerevisiae deletion strains, locus YLL001W, strain dnm1, hits give low values 0.998 | S. cerevisiae deletion strains, locus YLL026W, hits give low values 0.998 | S. cerevisiae deletion strains, locus YLL041C, strain sdh2, hits give low values 0.972 | S. cerevisiae deletion strains, locus YLR027C, strain aat2, hits give low values 0.988 | S. cerevisiae deletion strains, locus YLR039C, strain RIC1, hits give low values 0.884 | S. cerevisiae deletion strains, locus YLR058C, strain SHM2, hits give low values 1.01 | S. cerevisiae deletion strains, locus YLR102C, strain apc9, hits give low values 1 | S. cerevisiae deletion strains, locus YLR113W, strain HOG1, hits give low values 0.969 | S. cerevisiae deletion strains, locus YLR221C, strain rsa3, hits give low values 0.937 | S. cerevisiae deletion strains, locus YLR258W, strain gsy2, hits give low values 0.971 | S. cerevisiae deletion strains, locus YLR262C, strain YPT6, hits give low values 0.903 | S. cerevisiae deletion strains, locus YLR268W, strain sec22, hits give low values 1 | S. cerevisiae deletion strains, locus YLR320W, strain mms22, hits give low values 0.956 | S. cerevisiae deletion strains, locus YLR330W, strain CHS5, hits give low values 1 | S. cerevisiae deletion strains, locus YLR342W, strain FKS1 (second series), hits give low values 1.1 | S. cerevisiae deletion strains, locus YLR342W, strain FKS1, hits give low values 0.992 | S. cerevisiae deletion strains, locus YLR357W, strain rsc2, hits give low values 1.03 | S. cerevisiae deletion strains, locus YLR370C, strain arc18, hits give low values 1 | S. cerevisiae deletion strains, locus YLR371W, strain rom2, hits give low values 1.01 | S. cerevisiae deletion strains, locus YLR384C, strain iki3, hits give low values 1.01 | S. cerevisiae deletion strains, locus YLR418C, strain cdc73, hits give low values 0.952 | S. cerevisiae deletion strains, locus YML016C, strain PPZ1, hits give low values 1 | S. cerevisiae deletion strains, locus YML032C, strain rad52, hits give low values 1 | S. cerevisiae deletion strains, locus YML120C, strain ndi1, hits give low values 1 | S. cerevisiae deletion strains, locus YML124C, strain tub3, hits give low values 1 | S. cerevisiae deletion strains, locus YMR058W, strain fet3, hits give low values 0.996 | S. cerevisiae deletion strains, locus YMR078C, strain ctf18, hits give low values 1.01 | S. cerevisiae deletion strains, locus YMR125W, strain sto1, hits give low values 0.977 | S. cerevisiae deletion strains, locus YMR129W, hits give low values 0.983 | S. cerevisiae deletion strains, locus YMR205C, strain PFK2, hits give low values 0.97 | S. cerevisiae deletion strains, locus YMR223W, strain ubp8, hits give low values 1 | S. cerevisiae deletion strains, locus YMR231W, strain pep5, hits give low values 1.02 | S. cerevisiae deletion strains, locus YMR263W, strain SAP30, hits give low values 0.988 | S. cerevisiae deletion strains, locus YMR307W, strain GAS1, hits give low values 0.746 | S. cerevisiae deletion strains, locus YNL067W, strain RPL9B, hits give low values 0.912 | S. cerevisiae deletion strains, locus YNL071W, strain lat1, hits give low values 0.998 | S. cerevisiae deletion strains, locus YNL128W, strain TEP1, hits give low values 0.98 | S. cerevisiae deletion strains, locus YNL153C, strain GIM3, hits give low values 0.996 | S. cerevisiae deletion strains, locus YNL183C, strain NPR1, hits give low values 0.958 | S. cerevisiae deletion strains, locus YNL209W, strain ssb2, hits give low values 1.02 | S. cerevisiae deletion strains, locus YNL233W, strain BNI4, hits give low values 0.995 | S. cerevisiae deletion strains, locus YNL248C, strain rpa49, hits give low values 0.963 | S. cerevisiae deletion strains, locus YNL250W, strain rad50, hits give low values 0.993 | S. cerevisiae deletion strains, locus YNL271C, strain bni1, hits give low values 1 | S. cerevisiae deletion strains, locus YNL298W, strain CLA4, hits give low values 1.02 | S. cerevisiae deletion strains, locus YNL307C, strain MCK1, hits give low values 1.01 | S. cerevisiae deletion strains, locus YNL322C, strain KRE1 (second series), hits give low values 1.01 | S. cerevisiae deletion strains, locus YNL322C, strain KRE1, hits give low values 0.994 | S. cerevisiae deletion strains, locus YNR049C, strain mso1, hits give low values 0.987 | S. cerevisiae deletion strains, locus YNR052C, strain pop2, hits give low values 1.01 | S. cerevisiae deletion strains, locus YOL006C, strain TOP1, hits give low values 0.82 | S. cerevisiae deletion strains, locus YOL012C, strain htz1 1.06 | S. cerevisiae deletion strains, locus YOL147C, strain pex11, hits give low values 1 | S. cerevisiae deletion strains, locus YOR001W, strain rrp6, hits give low values 0.979 | S. cerevisiae deletion strains, locus YOR061W, strain CKA2, hits give low values 1 | S. cerevisiae deletion strains, locus YOR069W, strain VPS5, hits give low values 1 | S. cerevisiae deletion strains, locus YOR070C, strain gyp1, hits give low values 0.986 | S. cerevisiae deletion strains, locus YOR080W, strain dia2, hits give low values 1.01 | S. cerevisiae deletion strains, locus YOR083W, strain WHI5, hits give low values 0.98 | S. cerevisiae deletion strains, locus YOR106W, strain vam3, hits give low values 0.904 | S. cerevisiae deletion strains, locus YOR136W, strain idh2, hits give low values 0.99 | S. cerevisiae deletion strains, locus YOR144C, strain elg1, hits give low values 1 | S. cerevisiae deletion strains, locus YOR184W, strain ser1, hits give low values 0.955 | S. cerevisiae deletion strains, locus YOR231W, strain MKK1, hits give low values 1.01 | S. cerevisiae deletion strains, locus YOR265W, strain rbl2, hits give low values 0.998 | S. cerevisiae deletion strains, locus YOR270C, strain vph1, hits give low values 0.827 | S. cerevisiae deletion strains, locus YOR290C, strain snf2, hits give low values 0.991 | S. cerevisiae deletion strains, locus YOR316C, strain cot1, hits give low values 1 | S. cerevisiae deletion strains, locus YPL051W, strain arl3, hits give low values 0.992 | S. cerevisiae deletion strains, locus YPL055C, strain LGE1, hits give low values 0.88 | S. cerevisiae deletion strains, locus YPL078C, strain atp4, hits give low values 0.998 | S. cerevisiae deletion strains, locus YPL106C, strain sse1, hits give low values 1 | S. cerevisiae deletion strains, locus YPL240C, strain hsp82, hits give low values 0.995 | S. cerevisiae deletion strains, locus YPL241C, strain CIN2, hits give low values 0.988 | S. cerevisiae deletion strains, locus YPL256C, strain CLN2, hits give low values 1 | S. cerevisiae deletion strains, locus YPR119W, strain clb2, hits give low values 0.998 | S. cerevisiae deletion strains, locus YPR141C, strain kar3, hits give low values 0.996 | S. cerevisiae deletion strains, locus YPR163C, strain tif3, hits give low values 1.01 | S. cerevisiae deletion strains, locus YPR167C, strain met16, hits give low values 1 | S. cerevisiae deletion strains, strain wtn01, hits give low values 0.996 | S. cerevisiae strains, strain wild type, hits give low values 0.975
